Structures are written as SMILES. Active and inactive are the calls of the source.

These results are taken from PubChem BioAssay.

Test [1] deals with Plasmodium falciparum Sir2 (PF13_0152, Sir2A). As to the kind of experiment: pfSir2 binders on small-molecule microarrays, primary screen, biochemical, small-molecule microarray, 635 nm fluorescence (AID 1098).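 Note: score merges spot fluorescence intensity with its signal-to-noise ratio.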 The conditions noted are these: small-molecule microarray binding, fluorescence 635 nm; higher = more signal.
The nature of test [2]: small-molecule microarray binders of probe aDKK1, primary screen, biochemical, biotinylated probe, 635/667 nm fluorescence (AID 1099).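 Note: score merges 667nm spot fluorescence with signal to noise across triplicate slides.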 The conditions noted are these: higher = more signal.
The nature of test [3]: small-molecule microarray binders of probe aCHRDL2, primary screen, biochemical, biotinylated probe, 635/667 nm fluorescence (AID 1100). The conditions noted are these: higher = more signal.
Test [4] in a line: splicing luciferase reporter signal modulators, primary screen, spliceosome inhibition project, cell-based, HEK293, splice +/- reporter (AID 1101).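 Note: HEK293 cells carrying a splicing-competent luciferase reporter gene; test concentration not given here.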 The conditions noted are these: luminescence, 24 h, higher = more signal, called active from +8 up or from −8 down.
Test [5] addresses Fibroblast growth factor 10 (Homo sapiens) (UniProt O15520). Put plainly: FGF10 binders on small-molecule microarrays, primary screen, biochemical, small-molecule microarray, 635 nm fluorescence (AID 1102). The conditions noted are these: FGF10 binding, fluorescence 635 nm, higher = more signal.
The test system of test [6] is glycogen synthase kinase-3 (GSK3A per assay name; protocol says GSK3B). As to the kind of experiment: GSK3 binders on small-molecule microarrays, primary screen, biochemical, small-molecule microarray, 635 nm fluorescence, GSK3A (AID 1103). Note: the record names both GSK3A and GSK3B. The conditions noted are these: small-molecule microarray binding, fluorescence 635 nm; higher = more signal.
Test [7] has as its target Epidermal growth factor receptor (Homo sapiens) (UniProt P00533). Put plainly: EGFR binders on small-molecule microarrays, primary screen, biochemical, small-molecule microarray, 635 nm fluorescence (AID 1104).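 Note: score merges 667 nm emission intensity with spot signal to noise over triplicate slides.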 The conditions noted are these: EGFR binding, higher = more signal.
Test [8] concerns the target Follistatin-related protein 3 (Homo sapiens) (UniProt O95633). Put plainly: FSTL3 binders on small-molecule microarrays, primary screen, biochemical, small-molecule microarray, 635 nm fluorescence (AID 1105).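 Note: score merges emission near 667 nm and signal to noise per printed spot across three slides.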 The conditions noted are these: FSTL3 binding, higher = more signal.
Test [9] deals with Dickkopf-related protein 1 (Homo sapiens) (UniProt O94907). As to the kind of experiment: DKK1 binders on small-molecule microarrays, primary screen, biochemical, small-molecule microarray, 635 nm fluorescence scan (AID 1106).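 Note: score merges emission near 667 nm with signal to noise over three replicate slides.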 The conditions noted are these: DKK1 binding, higher = more signal.
The test system of test [10] is Inhibin beta A chain (activin A). As to the kind of experiment: INHBA (activin A) binders on microarrays, primary screen, biochemical, small-molecule microarray, 635 nm fluorescence scan (AID 1107).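 Note: mouse activin A protein probed at 4.33 µg/mL on printed slides; score merges bound-protein fluorescence near 667 nm with spot signal-to-noise.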 The conditions noted are these: small-molecule microarray binding, higher = more signal.
Test [11] relates to Human papillomavirus type 1a protein E7 (residues 44-93). Put plainly: HPV1a E7 fragment binders on microarrays, primary screen, biochemical, small-molecule microarray, residues 44-93, 635 nm fluorescence (AID 1108).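 Note: E7 fragment applied at 1 µg/mL in TBST for 1 h at 4 C; score combines spot fluorescence with its signal to noise ratio.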 The conditions noted are these: small-molecule microarray binding, fluorescence 635 nm; higher = more signal.
Test [12] is described as follows: modulators of HCV replicon luciferase signal, primary screen, HCV replication inhibitor project, Huh7 cells, luciferase reporter (AID 1109).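 Note: huh7 hepatoma cells harbouring a luciferase neomycin HCV replicon reporter; luciferase luminescence as measure of HCV replicon replication; test concentration not given here.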 The conditions noted are these: 48 h, higher = more signal.
For test [13], the target named is Left-right determination factor 2 (Homo sapiens) (UniProt O00292). As to the kind of experiment: LEFTY2 binders on small-molecule microarrays, primary screen, biochemical, small-molecule microarray, 635 nm fluorescence scan (AID 1110). The conditions noted are these: LEFTY2 binding, higher = more signal.
The target in test [14] is Calmodulin-1 (Homo sapiens) (UniProt P0DP23). As to the kind of experiment: CALM1 binders on microarrays, EGTA buffer, profiling panel, biochemical, small-molecule microarray, Cy5-labelled CALM1 (AID 1111).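 Note: labelled calmodulin applied in Tris saline Tween buffer holding calcium plus EGTA and DTT.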 The conditions noted are these: Cy5-CALM1 binding fluorescence, higher = more signal.
Test [15] shares this target. As to the kind of experiment: calcium-bound CALM1 binders on microarrays, profiling panel, artefact control for SMM control-protein annotation, biochemical, small-molecule microarray, Cy5-labelled CALM1, plus calcium (AID 1112).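 Note: score merges spot fluorescence with signal to noise from triplicate slides.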 The conditions noted are these: Cy5-CALM1 binding fluorescence, higher = more signal.
Test [16] can be described thus: small-molecule microarray binders of probe aWnt5a, primary screen, biochemical, biotinylated probe, 635/667 nm fluorescence (AID 1113).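 Note: score merges 667 nm fluorescence intensity with signal-to-noise per printed feature.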 The conditions noted are these: higher = more signal.
Test [17] is described as follows: small-molecule microarray binders of probe aShh, primary screen, biochemical, biotinylated probe, 635/667 nm fluorescence (AID 1114).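 Note: probe is biotin-labelled aShh protein from a stem cell growth factor screen; measures binding of labelled protein to compounds printed on the slide; score merges feature fluorescence at 667 nm with signal-to-noise.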 The conditions noted are these: higher = more signal.
The nature of test [18]: small-molecule microarray binders of probe aNog, primary screen, biochemical, biotinylated probe, 635/667 nm fluorescence (AID 1115).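 Note: probe is biotinylated aNog protein used at 0.15 µg/mL for 1 h at 4 C; z-score combines 667 nm fluorescence of each spot with its signal to noise.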 The conditions noted are these: higher = more signal.
The target in test [19] is Torsin-1A-interacting protein 1 (Homo sapiens) (UniProt Q5JTV8). As to the kind of experiment: LAP1 binders from COS7 cell lysate, primary screen, small-molecule microarray, 635/667 nm fluorescence (AID 1116). The conditions noted are these: COS7-hLAP1 lysate binding, 635 nm fluorescence, higher = more signal.
For test [20], the target named is Alpha-bungarotoxin (Bungarus multicinctus) (UniProt P60615). As to the kind of experiment: alpha-bungarotoxin binders on microarray, profiling panel, artefact control for SMM control protein annotation, biochemical, small-molecule microarray, Alexa647 label, 635/667 nm fluorescence (AID 1117). The conditions noted are these: alpha-BTX-A647 binding fluorescence, higher = more signal.
Alpha-bungarotoxin (Bungarus multicinctus), sequence (P60615 whole entry, looked up): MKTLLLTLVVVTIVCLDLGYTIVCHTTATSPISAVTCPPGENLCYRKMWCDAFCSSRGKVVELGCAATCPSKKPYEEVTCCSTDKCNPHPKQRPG

Left-right determination factor 2 (Homo sapiens), sequence (O00292 whole entry, looked up): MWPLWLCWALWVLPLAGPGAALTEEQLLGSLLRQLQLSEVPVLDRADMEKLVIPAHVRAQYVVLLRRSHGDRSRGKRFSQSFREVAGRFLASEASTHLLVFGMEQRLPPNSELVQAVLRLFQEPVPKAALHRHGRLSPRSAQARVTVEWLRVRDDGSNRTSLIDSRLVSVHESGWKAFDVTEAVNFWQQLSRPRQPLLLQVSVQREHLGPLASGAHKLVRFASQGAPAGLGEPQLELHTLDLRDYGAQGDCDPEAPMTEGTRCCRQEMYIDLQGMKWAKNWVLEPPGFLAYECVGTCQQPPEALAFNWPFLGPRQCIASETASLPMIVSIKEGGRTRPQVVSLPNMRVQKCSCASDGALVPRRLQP
Epidermal growth factor receptor (Homo sapiens), sequence (P00533 whole entry, looked up): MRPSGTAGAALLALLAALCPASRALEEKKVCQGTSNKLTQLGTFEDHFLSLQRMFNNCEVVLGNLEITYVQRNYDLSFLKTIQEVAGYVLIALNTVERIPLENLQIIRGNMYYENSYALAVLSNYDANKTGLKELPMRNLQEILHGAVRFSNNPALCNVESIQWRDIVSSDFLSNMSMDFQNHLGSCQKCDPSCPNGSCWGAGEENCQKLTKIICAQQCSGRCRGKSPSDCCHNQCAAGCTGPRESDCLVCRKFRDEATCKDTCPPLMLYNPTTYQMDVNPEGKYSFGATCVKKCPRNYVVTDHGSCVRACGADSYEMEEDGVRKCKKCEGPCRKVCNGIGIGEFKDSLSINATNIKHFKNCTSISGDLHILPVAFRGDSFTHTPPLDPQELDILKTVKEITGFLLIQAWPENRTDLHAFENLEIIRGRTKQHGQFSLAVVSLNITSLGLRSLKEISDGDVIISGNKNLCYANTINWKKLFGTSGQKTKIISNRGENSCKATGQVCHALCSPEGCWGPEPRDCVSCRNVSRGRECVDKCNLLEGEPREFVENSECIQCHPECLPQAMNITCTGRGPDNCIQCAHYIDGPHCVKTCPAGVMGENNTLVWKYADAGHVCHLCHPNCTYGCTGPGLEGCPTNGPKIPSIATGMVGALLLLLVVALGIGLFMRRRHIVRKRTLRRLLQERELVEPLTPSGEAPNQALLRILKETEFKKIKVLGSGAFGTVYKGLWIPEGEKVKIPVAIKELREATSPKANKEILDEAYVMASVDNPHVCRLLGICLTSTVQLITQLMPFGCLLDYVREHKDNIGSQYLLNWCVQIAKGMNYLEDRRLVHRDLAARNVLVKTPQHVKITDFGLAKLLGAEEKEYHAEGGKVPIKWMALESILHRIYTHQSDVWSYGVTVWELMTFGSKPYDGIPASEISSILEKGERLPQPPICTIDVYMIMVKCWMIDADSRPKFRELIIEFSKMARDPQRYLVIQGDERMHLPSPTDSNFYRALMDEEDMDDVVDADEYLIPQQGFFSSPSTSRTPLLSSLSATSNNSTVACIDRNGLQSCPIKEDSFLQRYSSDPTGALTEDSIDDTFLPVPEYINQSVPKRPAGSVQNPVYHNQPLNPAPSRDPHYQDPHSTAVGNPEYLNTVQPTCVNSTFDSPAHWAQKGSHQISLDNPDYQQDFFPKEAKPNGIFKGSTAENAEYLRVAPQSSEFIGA
Dickkopf-related protein 1 (Homo sapiens), sequence (O94907 whole entry, looked up): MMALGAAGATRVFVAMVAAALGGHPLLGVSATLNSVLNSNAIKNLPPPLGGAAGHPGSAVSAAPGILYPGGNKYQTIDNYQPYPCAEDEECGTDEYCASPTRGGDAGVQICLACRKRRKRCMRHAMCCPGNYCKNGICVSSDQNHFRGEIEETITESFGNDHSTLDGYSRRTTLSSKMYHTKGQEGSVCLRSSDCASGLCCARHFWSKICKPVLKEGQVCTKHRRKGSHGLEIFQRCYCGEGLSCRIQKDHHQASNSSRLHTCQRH
Torsin-1A-interacting protein 1 (Homo sapiens), sequence (Q5JTV8 whole entry, looked up): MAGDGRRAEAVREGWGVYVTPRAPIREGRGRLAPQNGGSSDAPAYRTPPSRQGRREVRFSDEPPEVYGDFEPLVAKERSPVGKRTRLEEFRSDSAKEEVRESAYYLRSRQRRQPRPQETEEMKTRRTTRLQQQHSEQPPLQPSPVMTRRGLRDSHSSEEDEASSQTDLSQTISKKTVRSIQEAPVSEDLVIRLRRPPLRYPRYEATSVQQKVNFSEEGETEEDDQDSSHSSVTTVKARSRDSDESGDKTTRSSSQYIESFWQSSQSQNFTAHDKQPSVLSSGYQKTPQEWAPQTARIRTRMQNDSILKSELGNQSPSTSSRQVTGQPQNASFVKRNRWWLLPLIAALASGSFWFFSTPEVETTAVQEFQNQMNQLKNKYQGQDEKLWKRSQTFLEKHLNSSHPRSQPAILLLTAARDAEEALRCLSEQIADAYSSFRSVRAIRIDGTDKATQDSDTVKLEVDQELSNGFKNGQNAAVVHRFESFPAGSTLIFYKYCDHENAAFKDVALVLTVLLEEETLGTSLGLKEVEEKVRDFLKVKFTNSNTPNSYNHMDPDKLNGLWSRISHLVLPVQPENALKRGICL
Follistatin-related protein 3 (Homo sapiens), sequence (O95633 whole entry, looked up): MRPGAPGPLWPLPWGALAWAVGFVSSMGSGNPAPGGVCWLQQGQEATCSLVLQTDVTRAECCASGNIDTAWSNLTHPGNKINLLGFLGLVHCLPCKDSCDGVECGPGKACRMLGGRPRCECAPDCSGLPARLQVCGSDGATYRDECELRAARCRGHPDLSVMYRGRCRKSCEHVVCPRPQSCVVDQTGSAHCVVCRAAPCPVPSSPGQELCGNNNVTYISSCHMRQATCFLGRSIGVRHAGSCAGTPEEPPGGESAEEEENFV
Fibroblast growth factor 10 (Homo sapiens), sequence (O15520 whole entry, looked up): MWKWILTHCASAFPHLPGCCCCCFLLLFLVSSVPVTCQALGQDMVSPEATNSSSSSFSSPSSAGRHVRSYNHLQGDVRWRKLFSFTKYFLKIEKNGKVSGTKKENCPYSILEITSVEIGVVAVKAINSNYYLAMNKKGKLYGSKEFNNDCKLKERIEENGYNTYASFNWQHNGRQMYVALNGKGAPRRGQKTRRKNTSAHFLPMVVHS

Take `Cc1ccc(N2C(=O)c3ccccc3[C@](C)(C(=O)NC3CC3)[C@@H]2c2ccc(CO)cc2)nc1`: the composite z-score is -0.168 in [1]; 0.931 in [2]; 0.541 in [3]; -0.0779 in test [5]; -0.0639 in test [6]; -0.0541 in test [7]. For the same molecule, the composite z-score is 0.44 in [8]; 0.272 in test [9]; 1.13 in [10]; -1.22 in test [11]; 0.129 in [13]; -2.49 in test [14]. Moreover, the composite z-score in test [15] is -0.231; in test [16] it was -0.0792; in test [17] it was -0.341; in [18], 0.0265; in [19] it was 1.26; in [20], 0.413. Also, the z-score in test [4] is 0.466 (inactive); in test [12], 0.344.
For `COC(=O)C(CC#Cc1ccc2c(c1)[C@]1(C(=O)N2)[C@H](C(=O)O)[C@H]2C(=O)O[C@H](c3ccccc3)[C@H](c3ccccc3)N2[C@@H]1c1ccc(OCCO)cc1)C(=O)OC`, the composite z-score in test [1] was 1.53; in test [2], 0.393; in [3], 0.799; in test [5], 1.15; in [6], 0.987; in test [7] it was -0.199. Besides, the composite z-score is 0.0514 in test [8]; -0.611 in test [9]; 0.117 in test [10]; 0.738 in test [11]; 0.155 in test [13]; 2.16 in [14]. In addition, the composite z-score in test [15] is 0.717; in test [16] it was -0.0229; in test [17], 0.166; in test [18], 0.78; in test [19] it was 1.5; in [20], 3.51. Also, the z-score in test [4] was -1.31 (inactive); in test [12], -0.555.
With `CCCNC(=O)[C@@]1(Sc2ccc(C)cc2)CC(=O)N(Cc2cc(C(F)(F)F)cc(C(F)(F)F)c2)[C@@H]1c1ccc(CO)cc1I`, the composite z-score was 1.24 in test [1]; 0.832 in [2]; 1.11 in test [3]; -0.544 in test [5]; -0.656 in test [6]; -0.711 in test [7]. The composite z-score in [8] was -0.372; in test [9], -0.799; in test [10], 1.08; in test [11] it was -0.536; in test [13], -1.58; in [14] it was 1.54. The composite z-score in test [15] is 1.11; in test [16] it was -0.0512; in test [17], 0.0141; in test [18] it was 0.573; in [19], 1.68; in test [20], 0.521. Besides, the results for the z-score in test [4] and in test [12] were -2.39 (inactive) and -1.41, respectively.
With `CC(C)(C)OC(=O)CC[C@]1(C(=O)NCc2ccccc2)N=C(c2ccc(OCCCO)cc2)O[C@H]1c1ccccc1N=[N+]=[N-]`, the composite z-score in [1] was 1.02; in [2], 1.36; in test [3], 1.35; in test [5], 1.21; in test [6], 1.29; in test [7], -0.0113. Further, the composite z-score in test [8] is 1; in test [9], 0.496; in test [10], 0.947; in test [11], -0.385; in test [13], 0.478; in [14], 2.14. Also, the composite z-score amounted to 0.756 in test [15]; 0.17 in [16]; 0.57 in [17]; 1.11 in [18]; 1.63 in test [19]; 2.77 in test [20]. Further, the z-score was -2.19 (inactive) in test [4] and -0.5 in test [12].
Consider `COc1ccc(CCNC(=O)[C@@]2(Sc3ccc(C)cc3)CC(=O)N(Cc3ccccc3)[C@@H]2c2ccc(CO)cc2I)cc1`, for which the composite z-score in test [1] was 1.16; in test [2], -0.0607; in [3], 0.566; in [5] it was -0.553; in [6], -0.407; in test [7], -0.46. For the same molecule, the composite z-score in [8] was 0.149; in test [9], 0.0928; in test [10] it was 0.761; in [11] it was 0.152; in test [13], -1.46; in test [14], -0.615. Further, the composite z-score was -0.0032 in test [15]; -0.17 in test [16]; -0.596 in [17]; 0.0805 in [18]; -0.72 in test [19]; 0.672 in test [20]. Further, the z-score in test [4] was -1.24 (inactive); in test [12], -2.18.
